# In PubChem BioAssay (NCI):
# This is part of a sample that, as a whole, favours compounds with a hit. Of some 83,000 tested, about 20% had one in any assay.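 Step 1: grow cells in 96-well plates. Step 2: add test compound at a single concentration. Step 3: incubate 48 h. Step 4: record percent growth.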 Unmarked numbers belong to inactive results. Active and inactive are the calls of the source. Rule for the calls: active = growth percent below 10; inactive = the rest.
# Legend:
# Assay in all cases: NCI-60 one-dose screen, 48 h (100 = growth as untreated, 0 = no growth, -100 = all killed)
# Conditions in all cases: 10 µM unless noted
# RPMI-8226 leukemia = test system: RPMI-8226 leukemia
# OVCAR-8 ovarian = test system: OVCAR-8 ovarian
# OVCAR-5 ovarian = test system: OVCAR-5 ovarian
# OVCAR-4 ovarian = test system: OVCAR-4 ovarian
# SK-OV-3 ovarian = test system: SK-OV-3 ovarian
# IGROV1 ovarian = test system: IGROV1 ovarian
# OVCAR-3 ovarian = test system: OVCAR-3 ovarian
# HS 578T breast = test system: HS 578T breast
# NCI/ADR-RES ovarian = test system: NCI/ADR-RES ovarian
# T-47D breast = test system: T-47D breast
SMILES,growth (RPMI-8226 leukemia),growth (OVCAR-8 ovarian),growth (OVCAR-5 ovarian),growth (OVCAR-4 ovarian),growth (SK-OV-3 ovarian),growth (IGROV1 ovarian),growth (OVCAR-3 ovarian),growth (HS 578T breast),growth (NCI/ADR-RES ovarian),growth (T-47D breast)
COc1ccc(-c2nc(-c3ccccn3)c(-c3ccccn3)n2CC(C)C)cc1OC1CCCC1,-1.78% (active),15.7%,33.8%,13.5%,8.21% (active),19.6%,15.5%,43.3%,10.9%,21.5%
O=S(=O)(c1ccccc1)n1cc2c(c1-c1ccccc1)CCc1sc(Nc3ccccc3)nc1-2,67.7%,79.8%,94.4%,75.2%,99.7%,115%,72.5%,98.3%,76.8%,64.1%
CCCCC(O)(c1ccc(Cl)cc1)C(CN1CCOCC1)c1ccc(Cl)cc1 (configuration not stated),18.5%,22.3%,83.1%,32%,81.1%,40%,3.29% (active),40%,29.9%,32%
COc1cc2cc3c(=O)n4c(cc5cc(OC)ncc54)c(=O)n3c2cn1,98%,112%,110%,114%,113%,95.8%,109%,104%,108%,95.2%
Cc1ccc(C)c(-c2csc(Nc3ccc(C)c(C)c3)n2)c1,2.64% (active),54.5%,94%,54.5%,77.8%,81%,67.4%,,54.2%,39.3%
CN1CCN(Cc2ccc(NC(=O)c3[nH]ncc3Nc3cc(OC4CCCC4)ncn3)cc2)CC1,16.9%,42.6%,50.5%,59.2%,4.89% (active),35%,11.2%,32.8%,44%,64.1%
O=C(c1ccccc1)N(C(=S)NCCc1ccc(Cl)cc1)c1ccccc1,-30.9% (active),105%,91.2%,96.9%,114%,102%,98%,112%,99%,59.6%
O=c1oc2ccc(I)cc2c(=O)n1-c1ccc(Cl)cc1F,-24.8% (active),8.33% (active),21.5%,15.8%,-1.52% (active),18.7%,8.51% (active),,8.36% (active),-12% (active)
Cc1ccc2[nH]c(=O)cc(-n3nncc3Cn3c4ccccc4c4ccccc43)c2c1,109%,94.9%,104%,98.7%,91.4%,103%,101%,88.4%,99.5%,106%
O=C(COc1cc(O)c2c(=O)cc(-c3ccccc3)oc2c1)Nc1ccccc1,93.3%,87.2%,98.1%,78.9%,107%,99.1%,106%,80.3%,88.9%,94.3%
N[C@@H](CC/[N+]([O-])=N/O)C(=O)O,101%,109%,100%,105%,105%,93.3%,102%,98.4%,103%,94.4%
COc1ccc(Cn2c(Br)c3c(c2-c2cc(OC)c(OC)c(OC)c2)CCc2sc(NC(C)=O)nc2-3)cc1,53.5%,60.4%,96.8%,49.8%,35.5%,6.54% (active),-14.4% (active),24.6%,27.1%,37.2%
CCOC(=O)c1ccc(N=Cc2sc(=O)[nH]c2O)cc1,101%,92.1%,102%,100%,91.6%,87.1%,103%,88.1%,96.8%,92.3%
CCN1C(=O)N(CC)C2C1NN=c1s/c(=C3\C(=O)N(C(C)C)c4ccccc43)c(=O)n12 (configuration not stated),7.53% (active),12.6%,54.2%,58.1%,29.7%,36.5%,5.56% (active),,7.06% (active),68.1%
